# Assay results: paper PMC10726135, “HNF4α isoforms regulate the circadian balance between carbohydrate and lipid metabolism in the liver”
# The full ranking holds about 18,000 sequences; the median of “log2 normalized intensity” is about 0.36, and the highest 2% start at about 7.3. This excerpt belongs to a sample that is enriched for the highest values.
# Target: T1, HNF4alpha8 (COS-7 nuclear extract) (Homo sapiens, UniProt P41235-5 1-452)
# T1 sequence: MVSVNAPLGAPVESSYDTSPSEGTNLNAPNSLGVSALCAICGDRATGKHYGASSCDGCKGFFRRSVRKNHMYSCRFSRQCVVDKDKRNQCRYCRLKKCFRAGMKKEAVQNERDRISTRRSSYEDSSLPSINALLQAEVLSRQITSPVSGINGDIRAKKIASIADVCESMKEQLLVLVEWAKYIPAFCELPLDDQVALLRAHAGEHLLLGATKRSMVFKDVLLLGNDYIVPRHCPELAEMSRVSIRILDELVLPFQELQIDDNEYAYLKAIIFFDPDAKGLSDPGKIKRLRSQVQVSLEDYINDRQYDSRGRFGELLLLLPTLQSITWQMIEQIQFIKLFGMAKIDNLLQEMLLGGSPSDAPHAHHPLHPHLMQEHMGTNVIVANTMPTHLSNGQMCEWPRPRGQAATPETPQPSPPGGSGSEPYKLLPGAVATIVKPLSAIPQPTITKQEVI
# Experiment: protein-binding microarray; COS-7 nuclear extract on double-stranded Agilent 4x180k PBM; binding buffer, salt, pH and temperature not given in the material; high values mean tight binding
# Conditions: chain copies: 2; label: 3' end of strand 1 on the slide; dsDNA, one strand shown
# Procedure, shortened: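 Nuclear extracts came from COS-7 cells transiently transfected by CaPO4 with a human HNF4α isoform expression vector. They were applied to a custom Agilent SurePrint G3 4x180k array of ~60-nt oligonucleotides, made double-stranded, with ~44,000 test sequences spotted in quadruplicate. Bound HNF4α was imaged at 2-µm resolution on an Agilent G2565CA scanner. Binding signal was taken as background-corrected, normalized gProcessedSignal from Agilent software.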
row,Sequence,binding signal [log2 normalized intensity]
1,TCTCTGGCTTGATCCCTGAACTTTGCTCCCGCCTAGGGAGATTAGAGTATCGGTCGA,8.76
2,ACTACATTTCCAAGACCTCTTTGCGGATAGGCCTAGGGAGATTAGAGTATCGGTCGA,-0.337
3,GTTGACCTTTAGTCTCTAGCCCCGCCCAGAGCCTAGGGAGATTAGAGTATCGGTCGA,5.33
4,AGTGTGGGGTGACTGACTTAACCCTTGCCTGCCTAGGGAGATTAGAGTATCGGTCGA,2.27
5,CCTGGTGACCTTTGTTTGGTCAAATACCTAGCCTAGGGAGATTAGAGTATCGGTCGA,3.66
6,TATAGTTTATCTACCTTTGTACCTTTAGTAGCCTAGGGAGATTAGAGTATCGGTCGA,4.65
7,TGGGCCAGGTATTTGGACTTTTTGTAGTTTGCCTAGGGAGATTAGAGTATCGGTCGA,3.34
8,ATTCCTAAGTTCCAAAGGCCATCCACATTCGCCTAGGGAGATTAGAGTATCGGTCGA,2.4
9,CCTGTTTGACCTTCGAACCCTTGCCATTTAGCCTAGGGAGATTAGAGTATCGGTCGA,7.81
10,CTCCACTTGGGTATCAGATAGTCCAATGTCGCCTAGGGAGATTAGAGTATCGGTCGA,2.52
11,ACTTTAACCTTTAGATTACTAGGAATTGATGCCTAGGGAGATTAGAGTATCGGTCGA,1.53
12,TTGACCTTTGGCCAAGGGCAGTGTTTGCCCGCCTAGGGAGATTAGAGTATCGGTCGA,6.36
13,TTGGACTTTGTACATTCCAAATACGATAATGCCTAGGGAGATTAGAGTATCGGTCGA,5.9
14,AAAGTTCAGTTGCAAAGAACAGAATCCAGTGCCTAGGGAGATTAGAGTATCGGTCGA,-0.777
15,AGTCTGCTCAAGTCTTTTAGAATGTGGATGGCCTAGGGAGATTAGAGTATCGGTCGA,1.71
16,GACATAACACAGGTGACCTTTGCTCCGGTTGCCTAGGGAGATTAGAGTATCGGTCGA,7.92
17,CAGTGGACTTTGTCCTTCATCTATCTCCTTGCCTAGGGAGATTAGAGTATCGGTCGA,5.95
18,AGGGAATTTCTAGGTTTGATCTTTGCCCTAGCCTAGGGAGATTAGAGTATCGGTCGA,7.66
19,GTCCACACATTCCTAGACCTTTGACCTTTAGCCTAGGGAGATTAGAGTATCGGTCGA,8.88
20,AATTCTTAAGCCAAAGTCCAAGTTGGTGAGGCCTAGGGAGATTAGAGTATCGGTCGA,3.81
21,TTCTGGTCAAAGGTCAATGAAGCTCTTGCTGCCTAGGGAGATTAGAGTATCGGTCGA,6.15

row,Sequence,binding signal [log2 normalized intensity]
1,GGTCTGTTTGTGAAACAGTGGGCAATATGAGCCTAGGGAGATTAGAGTATCGGTCGA,1.18
2,AATGGAGTTTGGTTTAAAGTTCAAGTCATAGCCTAGGGAGATTAGAGTATCGGTCGA,2.74
3,AGCAGCCTCAGTGGCTCACAAATGGAGTTTGCCTAGGGAGATTAGAGTATCGGTCGA,1.92
4,TCCAGAATTGTGTGGTTATCTGTTGGGGAAGCCTAGGGAGATTAGAGTATCGGTCGA,2.14
5,GGATTATGGAGATGGAGATGGCCTGGAGGTGCCTAGGGAGATTAGAGTATCGGTCGA,0.909
6,TATCCAATAAAACACTATCTTCTTTCAGTGGCCTAGGGAGATTAGAGTATCGGTCGA,0.405
7,AGTGTAAGGACATTGCCCCCTATGTAAAGGGCCTAGGGAGATTAGAGTATCGGTCGA,4.09
8,ATTAACTAACCTTTGAACCAGATGGCCCTCGCCTAGGGAGATTAGAGTATCGGTCGA,4.3
9,CCTGCTTCCAGGCTTGTACCTTGACCTTCTGCCTAGGGAGATTAGAGTATCGGTCGA,7.46
10,CATCGGACTTTGATCTGCCACATACCTTTAGCCTAGGGAGATTAGAGTATCGGTCGA,5.04
11,GTCCAAAGGTCAGCAAGCCTGGAGTTCTGAGCCTAGGGAGATTAGAGTATCGGTCGA,5.05
12,GGTCAAAGTACATCCCCTAAAACATCAAATGCCTAGGGAGATTAGAGTATCGGTCGA,3.45
13,CGCCGGGCGCCGCTCTGAGTGACCTTTCACGCCTAGGGAGATTAGAGTATCGGTCGA,5.71
14,TGAGACTTTGGACTTTTGAACTAAGGCTGGGCCTAGGGAGATTAGAGTATCGGTCGA,5.5
15,CTCACCAGTGGGCCCAGAGCACAACCTTTGGCCTAGGGAGATTAGAGTATCGGTCGA,1.42
16,CACCACTAGGAAACTGACCTTTGCTCATGAGCCTAGGGAGATTAGAGTATCGGTCGA,7.58
17,ATCTCCAAACGAGACTTTGGACTTTGGACTGCCTAGGGAGATTAGAGTATCGGTCGA,11.9
18,AAAAGTGACCTTTGCTCCAGTTCCCAATAAGCCTAGGGAGATTAGAGTATCGGTCGA,7.02
19,ATGTACATGGACTTTGAACCAAGATATGCTGCCTAGGGAGATTAGAGTATCGGTCGA,7.68
20,AGATTCGGTGAGGGATTGTTTAGGTACAAAGCCTAGGGAGATTAGAGTATCGGTCGA,1.25
21,TCTACACTGCTTACCCTGCAGTGTGACCTTGCCTAGGGAGATTAGAGTATCGGTCGA,4.68
